Paper PMC5540273 (PLoS ONE, 2017)

Assays:
Settings in all cases: concentration: 1 μM, replicates: in singlicate; n = 1
SNARK = system: T1, SNARK
T1 construct: gene NUAK2

SNRK = system: SNRK
SRC = system: SRC
SRMS = system: SRMS
SRPK1 = system: SRPK1
SRPK2 = system: SRPK2
SRPK3 = system: SRPK3
STK16 = system: STK16
STK33 = system: STK33
STK35 = system: STK35
STK36 = system: STK36
STK39 = system: STK39
SYK = system: SYK
SgK110 = system: SgK110
TAK1 = system: T2, TAK1
T2 construct: gene MAP3K7

TAOK1 = system: TAOK1
TAOK2 = system: TAOK2
TAOK3 = system: TAOK3
TBK1 = system: TBK1
TEC = system: TEC
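Also: KINOMEscan kinase panel screen.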

SMILES	%Inh (SNARK)	%Inh (SNRK)	%Inh (SRC)	%Inh (SRMS)	%Inh (SRPK1)	%Inh (SRPK2)	%Inh (SRPK3)	%Inh (STK16)	%Inh (STK33)	%Inh (STK35)	%Inh (STK36)	%Inh (STK39)	%Inh (SYK)	%Inh (SgK110)	%Inh (TAK1)	%Inh (TAOK1)	%Inh (TAOK2)	%Inh (TAOK3)	%Inh (TBK1)	%Inh (TEC)
CCn1c(-c2nonc2N)nc2c(C#CC(C)(C)O)nc(OC[C@H](N)c3ccccc3)cc21 [GSK943949]	92.8%	0%	1%	4%	41%	0%	24%	9%	0%	0%	0%	5%	2%	0%	18%	64%	27%	3%	0%	0%
C[C@@H]1CC[C@@H](C(=O)Nc2ccccc2)CN1c1cc(-c2ccc3c(N)n[nH]c3c2)nc(N)n1 [GSK2286062]	11%	0%	0%	0%	25%	33%	0%	8%	0%	0%	0%	0%	30%	0%	0%	0%	0%	10%	17%	0%
C[C@@H](Oc1cc(-n2cnc3cc(-c4ccnc(NCCS(C)(=O)=O)c4)ccc32)sc1C(N)=O)c1ccccc1Cl [GSK907232]	95.4%	0%	48%	0%	84%	0%	82%	27%	0%	15%	0%	13%	80%	0%	0%	0%	0%	0%	5%	4%
Nc1ncc(-c2ccc3nccc(-c4ccncc4)c3c2)cc1S(=O)(=O)N1CCOCC1 [GSK1627798]	8%	0%	0%	0%	0%	0%	4%	22%	0%	0%	0%	0%	12%	0%	0%	0%	0%	0%	10%	9%
Cc1ccc(S(=O)(=O)Nc2ccc(Nc3nccc(Nc4cccc5[nH]ncc45)n3)cc2)cc1 [GSK581271]	0%	0%	64%	0%	51%	5%	9%	43%	0%	55%	0%	1%	31%	0%	0%	0%	0%	0%	9%	9%
COc1cccc(C2=C(Nc3ccc(Cl)c(C(=O)O)c3)C(=O)NC2=O)c1 [SB-390769]	100%	100%	0%	100%	13%	0%	17%	8%	0%	0%	0%	13%	34%	57%	0%	100%	100%	100%	100%	0%
c1ccc(-c2n[nH]cc2Nc2ccnc3ccccc23)nc1 [GW694077]	27%	0%	0%	0%	69%	46%	90%	15%	6%	0%	0%	8%	16%	0%	91.6%	66%	21%	10%	0%	0%
Cc1cccc(Nc2nc(N[C@H]3CCNC3)ncc2C(N)=O)c1.Cl [GSK2197149]	34%	0%	85%	0%	72%	0%	76%	12%	40%	1%	10%	9%	81%	0%	90%	39%	0%	5%	18%	0%
